Marburg entry inh: qHTS for inhibitors of binding or entry into cells for Marburg Virus; Marburg virus pseudotyped entry inhibition, cell reporter; Potency, µM (top dose mostly 37.8 µM), for the others: at the highest dose activity change, negative = inhibition, most hits filed as inhibitors; 300,000 compounds, 1.8% hits; AID 540276, 2011; calls by dose curve; tested in HEK293 cells; also: potency is read from the fitted curve at half-maximal effect
HCMV antiviral: qHTS Assay for inhibitors of the human cytomegalovirus (HCMV). activity change, negative = inhibition, % at 57.5 µM. AID 1259415, 2018. HFF cells, HCMV-luciferase reporter, 72 h; active compounds read low. 410,000 compounds, 4.5% hits; in the data active = activity change below about -60%; inconclusive = no clear call, values can overlap the other calls; inactive = above about -39%
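Steps: HFFs plated, 16 h 37C; compounds added; HCMV-luciferase added to MOI 1 PFU/cell; 72 h 37C; OneGlo reagent, 5 min room temperature; luminescence read, normalized to controls.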
VACV Venus inh: qHTS for Stage-Specific Inhibitors of Vaccinia Orthopoxvirus: Venus Reporter Primary qHTS | Potency, µM (series often up to 36.5 µM), for the others: top-dose activity change, negative = inhibition, hits mostly inhibitors | AID 720580, 2013 | Vaccinia virus Venus reporter expression, fluorescence | 330,000 compounds, 0.46% hits; calls by dose curve; tested in A549 cells; also: potency is read from the fitted curve at half-maximal effect; nearly all actives have a fitted effect of over 30% in size
Vaccinia mCherry: qHTS for Stage-Specific Inhibitors of Vaccinia Orthopoxvirus: mCherry Reporter Primary qHTS. Vaccinia virus mCherry reporter infection, fluorescence. 310,000 compounds, 0.63% hits. AID 720579, 2013. Potency, µM (top dose mostly 36.5 µM), for the others: top-dose activity change, negative = inhibition, most hits filed as inhibitors; calls by dose curve; tested in A549 cells; also: potency is read from the fitted curve at half-maximal effect; nearly all actives have a fitted effect of over 35% in size
FMDV inh: High Throughput Screening for Foot and Mouth Disease Virus Antivirals; FMDV antiviral cell-based qHTS; Potency, µM (series often up to 57.9 µM), inactives show top-dose activity change, negative = inhibition, most hits filed as inhibitors; 410,000 compounds, 1.2% hits; AID 1159524, 2015; calls by dose curve; tested in HEK293T cells; also: read-out not given here; potency is read from the fitted curve at half-maximal effect; nearly all actives have a fitted effect of over 45% in size
Lassa entry inh: qHTS for Inhibitors of binding or entry into cells for Lassa Virus | 300,000 compounds, 1.2% hits | Potency, µM (doses to about 37.9 µM), for the others: top-dose activity change, negative = inhibition, actives largely listed as inhibitors | Lassa virus pseudotype entry inhibition, cell reporter | AID 540256, 2011; calls by dose curve; tested in HEK293 cells; also: potency is read from the fitted curve at half-maximal effect; nearly all actives have a fitted effect of over 50% in size
* = called active by the depositor; [ ] = another dose, or the depositor's remark. In the library only some 6.5% were active in any assay of this set; here they are far more common. % is scaled to controls: 0 for no effect and ±100 for the full control effect.

For COc1cc(N(C)C)c(OC)cc1C=C1C=CC=C1 the results were VACV Venus inh -19% and Vaccinia mCherry 8%.
CNCCCC1Sc2ccccc2Oc2ccccc21 (stereo not given) was read as Marburg entry inh inconclusive, HCMV antiviral 14, VACV Venus inh -30%, Vaccinia mCherry inconclusive, FMDV inh inconclusive and Lassa entry inh inconclusive.
`Cc1c(NC(=O)c2cnn3c(C(F)(F)F)cc(-c4ccco4)nc23)c(=O)n(-c2ccccc2)n1C` gave Marburg entry inh -14%, HCMV antiviral -62*, VACV Venus inh -20%, FMDV inh inconclusive and Lassa entry inh -11%.
For O=C(CN1CCOCC1)c1ccc2ccccc2c1 the results were VACV Venus inh -10% and Vaccinia mCherry -19%.
Cn1nnnc1Sc1ncnc2scc(-c3cccc(C(F)(F)F)c3)c12 was read as HCMV antiviral -99* and FMDV inh 22µM*.
`CCOC(=O)Cc1c(Sc2ccccc2)c2cc(C)ccc2n1C` gave Marburg entry inh inconclusive, HCMV antiviral -60*, VACV Venus inh 0%, Vaccinia mCherry -10%, FMDV inh 0% and Lassa entry inh -1%.
`COc1ccc(NC(=O)C2CCN(S(=O)(=O)c3ccc4c(c3)NC(=O)C(C)S4)CC2)cc1` (stereo not given) gave Marburg entry inh inconclusive, HCMV antiviral inconclusive, VACV Venus inh -21%, Vaccinia mCherry inactive, FMDV inh 0% and Lassa entry inh -11%[46.1 µM].
For CN1C(=O)C(CC(=O)Nc2ccccc2F)N(NC(=O)c2ccc(Br)cc2)C1=S (stereo not given) the results were Marburg entry inh 13µM*, HCMV antiviral 0, VACV Venus inh -11%, Vaccinia mCherry -8%, FMDV inh 12% and Lassa entry inh -15%[46.1 µM].
Cc1nn(C)cc1/C=N/NC(=S)Nc1ccccc1 was read as Marburg entry inh 7.3µM*, HCMV antiviral 21, FMDV inh 2% and Lassa entry inh -12%.
`Cc1ccc(NC(=O)CSc2ncc(-c3ccccc3)n2C(=O)c2ccccc2)cc1` gave Marburg entry inh 4%, HCMV antiviral 6, FMDV inh 34% and Lassa entry inh 4%.
COc1ccccc1NS(=O)(=O)c1cccc(C(=O)N/N=C/c2ccc([N+](=O)[O-])o2)c1 was read as Marburg entry inh inconclusive, HCMV antiviral -36, VACV Venus inh inconclusive, Vaccinia mCherry inconclusive, FMDV inh inconclusive and Lassa entry inh 14µM*.
Screening Cc1ccc(Cl)cc1NC(=O)Nc1cccs1 returned Marburg entry inh 10µM*, HCMV antiviral inconclusive, VACV Venus inh -14%, Vaccinia mCherry inconclusive, FMDV inh 4% and Lassa entry inh -3%.
CCn1cc(C2=NC(C)CO2)c2ccccc21 (stereo not given) was read as Marburg entry inh inconclusive, HCMV antiviral 14, FMDV inh 17% and Lassa entry inh 24%.
Screening COc1ccc(NC(=O)Nc2cccc(C(F)(F)F)c2)cn1 returned Marburg entry inh -26%[46.1 µM], HCMV antiviral -63*, VACV Venus inh inconclusive, Vaccinia mCherry inconclusive, FMDV inh -5% and Lassa entry inh inconclusive.
For Cc1cc(N2CCC(C(=O)N3CCN(c4cccc(C)c4C)CC3)CC2)n2ncnc2n1 the results were Marburg entry inh inconclusive, HCMV antiviral -89*, VACV Venus inh -29%, Vaccinia mCherry inconclusive, FMDV inh -16% and Lassa entry inh -16%.
`Cc1cccc(NC(=O)c2ccc(S(=O)(=O)N3CCCCC3)cc2)n1` gave HCMV antiviral 15, VACV Venus inh -18%, Vaccinia mCherry -15% and FMDV inh -13%.
`COc1ccc(N=C2NC(=O)/C(=C/c3ccco3)S2)cc1` gave HCMV antiviral -68* and FMDV inh 56%.
For Cc1cccc(N/N=C(\C(N)=O)C2=NC(C)(C)Cc3ccccc32)c1 the results were Marburg entry inh inconclusive, HCMV antiviral -98*, VACV Venus inh inconclusive, Vaccinia mCherry inconclusive, FMDV inh 25µM* and Lassa entry inh 6.3µM*.
CC(C)(C)c1ccc(C(=O)Nc2ccc(C(=O)OCc3cc(=O)n4ccsc4n3)cc2)cc1 was read as HCMV antiviral 13, VACV Venus inh -25%, Vaccinia mCherry inconclusive, FMDV inh 14µM* and Lassa entry inh -29%[46.1 µM].
Screening COc1cccc(C(=O)N2CCOCC2)c1 returned Marburg entry inh -11%[46.1 µM], HCMV antiviral -22, VACV Venus inh -7%, Vaccinia mCherry -3%, FMDV inh 6% and Lassa entry inh -1%.
`Cc1cc2c(C(C)C)c(O)c(O)c(C=O)c2c(O)c1-c1c(C)cc2c(C(C)C)c(O)c(O)c(C=O)c2c1O` gave Marburg entry inh 10µM*, VACV Venus inh 4µM*, Vaccinia mCherry 4.5µM*, FMDV inh inconclusive and Lassa entry inh 7.1µM*.
`CC(=O)c1cccc(NC(=O)CN2C(=O)c3cccnc3Sc3ccccc32)c1` gave HCMV antiviral 77, VACV Venus inh -5%, Vaccinia mCherry 4%, FMDV inh 8% and Lassa entry inh 1%[46.1 µM].
`COc1ccc(NC(=O)/C(Cl)=C(/Cl)S(=O)(=O)Cc2ccc(C)cc2)cn1` gave Marburg entry inh 4.5µM*, VACV Venus inh 14µM*, FMDV inh 22µM* and Lassa entry inh 14µM*.
For Cc1cc(C)cc(NC(=S)NCc2ccc3[nH]c4c(c3c2)CCCC4)c1 the results were Marburg entry inh inconclusive, HCMV antiviral -40, VACV Venus inh -5%, Vaccinia mCherry inconclusive, FMDV inh -10% and Lassa entry inh 3.7µM*.
For CCOC(=O)c1nnc2c(-c3ccc(Cl)cc3)c(C)nn2c1C the results were Marburg entry inh -16%[46.1 µM], HCMV antiviral -3, VACV Venus inh -11%, Vaccinia mCherry -11%, FMDV inh -5% and Lassa entry inh 5%[46.1 µM].
For COc1ccc(NC(=S)Nc2ccc(N(C)C(C)=O)cc2)cc1 the results were Marburg entry inh 1%[14.2 µM], HCMV antiviral -98*, VACV Venus inh 3%, Vaccinia mCherry 3%, FMDV inh -3% and Lassa entry inh 4%.
COc1ccc(C2c3c(n(C)c4ccccc34)C(=O)N2CC(=O)Nc2cccc(Cl)c2C)cc1 (stereo not given) was read as HCMV antiviral 0, VACV Venus inh -12%, Vaccinia mCherry inactive, FMDV inh -16% and Lassa entry inh 0%[46.1 µM].
COc1ccc(Nc2nc3ccccc3n3c(N)nnc23)cc1 was read as Marburg entry inh inconclusive, HCMV antiviral 15, VACV Venus inh -5%, Vaccinia mCherry -7%, FMDV inh -1% and Lassa entry inh -1%[46.1 µM].
`COc1ccc(NC(=O)C2CCN(c3nc(-c4ccc(OC)cc4)no3)CC2)cc1` gave HCMV antiviral -21, VACV Venus inh -10%, Vaccinia mCherry -8% and FMDV inh -22%.

From PubChem BioAssay
